Screens as filed in PubChem.
Shown is part of a subset that was picked to be rich in hits.
BL2 CD40 inh – inhibitors of CD40-induced NF-kB signaling, primary screen, BL2 cells, luciferase reporter, single point; CD40L-induced, 4 h; inhibition, % at 10 µM; actives 0.94% (n = 83,000);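 active = mean inhibition of at least 50% with a set share of replicates also reaching that level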
Large screens that a line does not name were inactive; ! = not active in a repeat; [ ] = another dose, or the depositor's remark.

Cc1nc2ccccn2c(=O)c1CCN1CCC(C(=O)c2ccc(F)cc2)CC1	none
C[C@@H]1CN([C@@H](C)CO)C(=O)Cc2cc(NS(=O)(=O)c3ccc(F)cc3)ccc2O[C@@H]1CN(C)Cc1ccncc1	none
c1ccc(-c2noc(C3CCC3)n2)nc1	none
Cn1c(-c2ccccc2)c(C(=O)CCl)c2ccccc21	BL2 CD40 inh 71
CN1C(=O)c2cc(NC(=O)C3CCCCC3)ccc2OC[C@@H]2O[C@@H](CC(=O)NCC3CCCCC3)CC[C@H]21	none
O=S(=O)(c1cccc2cnccc12)N1CCNCC1	BL2 CD40 inh 53.4[25 µM]
C[C@@H]1CN([C@@H](C)CO)C(=O)CCCn2cc(nn2)CO[C@@H]1CN(C)Cc1ccncc1	none
COc1cc(CNCCc2c[nH]c3ccccc23)cc(Cl)c1OCC(N)=O	BL2 CD40 inh 46.7
COc1cccc(NC(=O)N2CC(=O)N3[C@H](CO)[C@@H](c4ccc(C5=CCCCC5)cc4)[C@H]3C2)c1	none
O=C(Nc1ccc(F)cc1)N1C[C@H]2[C@@H](c3ccccc31)[C@@H](CO)N2C(=O)Cc1ccccc1	none
CC(NCC(O)COCCC12CC3CC(CC(C3)C1)C2)c1ccccc1 (centres undefined)	BL2 CD40 inh 86
O=[N+]([O-])c1ccc2c(c1)c(-c1ccccc1)nc1nncn12	none
CC(=O)Nc1ccc(SC(Sc2ccc(NC(C)=O)cc2)c2ccccc2)cc1	none
C[C@@H]1CN([C@@H](C)CO)C(=O)c2c(c3ccccc3n2C)-c2ccccc2CO[C@@H]1CN(C)Cc1cccc(C(F)(F)F)c1	BL2 CD40 inh 62[25 µM]
O=C(Nc1ccccn1)c1ccc(C(=O)c2ccccc2)cc1	none
N#Cc1cccc(-c2ccc(C3[C@H]4CNC[C@@H]3N4Cc3ccc4c(c3)OCO4)cc2)c1 (some centres undefined)	BL2 CD40 inh 74!
O=C(C[C@H]1C[C@H]2c3cc(NC(=O)Nc4ccccc4F)ccc3O[C@H]2[C@@H](CO)O1)NCc1ccc2c(c1)OCO2	none
c1ccc(-c2cccc(-c3ccccn3)n2)nc1	none
C[C@H](CO)N1C[C@H](C)[C@H](CN(C)S(=O)(=O)c2ccc(Oc3ccccc3)cc2)OCc2cnnn2CCCC1=O	none
CCN(CC)c1ccc2nc3ccc(N)cc3[n+](-c3ccccc3)c2c1	BL2 CD40 inh 88.2
COc1ccc(C#Cc2ccc([C@@H]3[C@H](CO)N4CCCCN(C(=O)c5ccncc5)C[C@@H]34)cc2)cc1	none
Cc1onc(-c2ccccc2)c1C(=O)Oc1ccccc1	none
Clc1nc(CN2CCOCC2)nc2sc3c(c12)CCC3	none
CC(C)NC(=O)Nc1cccc2c1O[C@H](CN(C)C)[C@@H](C)CN(C)C2=O	none
CN1C(=O)c2cc(NC(=O)C3CC3)ccc2OC[C@@H]2O[C@H](CC(=O)NCCc3ccncc3)CC[C@H]21	none
CO[C@@H]1CN(C)C(=O)c2cc(NC(=O)C3CCOCC3)ccc2OC[C@H](C)N(CC2CC2)C[C@H]1C	none
c1cnc2c(c1)ccc1cccnc12	none
O=c1oc(-c2cccnc2)nc2ccccc12	none
COc1ccc(C#Cc2ccc([C@H]3[C@@H](CO)N4CCCCN(C)C[C@@H]34)cc2)cc1	BL2 CD40 inh active[25 µM]
COc1ccccc1NC(=O)N(C)C[C@@H]1OCc2ccccc2-c2c(n(C)c3ccccc23)C(=O)N([C@H](C)CO)C[C@H]1C	none
C[C@H](CO)N1C[C@H](C)[C@H](CN(C)C(=O)Nc2cccc(Cl)c2Cl)OCc2ccccc2-c2c(n(C)c3ccccc23)C1=O	BL2 CD40 inh 65[25 µM]
CC(=NNC(=S)N1CCC1)c1ccccn1	BL2 CD40 inh 96.7
OCCN1CCN(CCCN2c3ccccc3Sc3ccc(Cl)cc32)CC1	none
O=C(/C=C/c1cccc([N+](=O)[O-])c1)OCC(=O)c1ccccc1	none
COc1ccc(NC(=O)N[C@@H]2CC[C@@H](CCNC(=O)CCN3CCCCC3)O[C@@H]2CO)cc1	none
C[C@H](NC(=O)[C@H]1[C@H](CO)[C@H]2Cn3c(ccc(-c4ccncc4)c3=O)[C@H]2N1C)c1ccccc1	none
C[C@H]1CN([C@@H](C)CO)C(=O)c2c(c3ccccc3n2C)-c2ccccc2CO[C@H]1CN(C)Cc1ccccc1C(F)(F)F	none
C[C@H]1CN([C@@H](C)CO)C(=O)c2ccccc2-c2ccccc2CO[C@H]1CN(C)S(=O)(=O)c1ccc(C#N)cc1	none
O=C(Nc1ccccc1)N1C[C@@H]2[C@H](c3ccccc31)[C@@H](CO)N2Cc1ccccc1	none
CO[C@H]1CN(C)C(=O)c2cccc(C#N)c2OCC[C@H]2CC[C@H](OC)[C@@H](CN(C)C(=O)[C@H]1C)O2	none
C[C@H](CO)N1C[C@H](C)[C@H](CN(C)S(=O)(=O)c2ccc([N+](=O)[O-])cc2)OCc2ccccc2-c2c(n(C)c3ccccc23)C1=O	BL2 CD40 inh 63[25 µM]
Nc1ccc2nc(Cc3ccccc3)[nH]c2c1	none
Cc1ccc(-n2ccnc(SCC(=O)NC3CCCC3)c2=O)cc1Cl	none
CC(C)NC(=O)N1[C@@H](CO)[C@@H](c2ccccc2)C12CN(C(=O)c1ccccn1)C2	none
C[C@H](CO)N1C[C@H](C)[C@@H](CN(C)Cc2ccc(Oc3ccccc3)cc2)Oc2ccc(N(C)C)cc2CC1=O	none
CCC(=O)N1CCCCN2[C@H](CO)[C@@H](c3ccc(C#Cc4ccccc4)cc3)[C@H]2C1	none
Cc1ccc(NC(=O)CNC(=O)c2cccc(Cl)c2)nc1	BL2 CD40 inh 66
O=C1C(=Cc2cccc(F)c2)Cc2ccccc21	none
CCCC#Cc1ccc([C@@H]2[C@H](CO)N3C(=O)CN(C(=O)Nc4cccc(F)c4)C[C@@H]23)cc1	none
CCC(=O)N1[C@H](CN(C)C(C)=O)[C@@H](c2ccc(-c3cccc(F)c3)cc2)[C@@H]1CO	none
CC(C)CN(C[C@H]1N[C@H](CO)[C@H]1c1ccccc1)C(=O)CN(C)C	none
COc1ccc2c3c(n(C)c2c1)[C@@H](CO)N(C(=O)C1CC1)CC31CCN(C(=O)C2CCOCC2)CC1	none
CN1[C@@H]2c3ccc(-c4ccccc4F)c(=O)n3C[C@@H]2[C@@H](CO)[C@@H]1C(=O)NCc1ccncc1	none
O=C(Nc1ccc(N2CCOCC2)cc1)c1cn2ccccc2n1	BL2 CD40 inh 57
C[C@H]1CN(C)C(=O)c2cc(N(C)C)ccc2O[C@@H]1CN(C)S(C)(=O)=O	none
C[C@H](CO)N1C[C@H](C)[C@H](CN(C)C(=O)c2cc(Cl)cc(Cl)c2)OCc2ccccc2-c2c(n(C)c3ccccc23)C1=O	none
COc1ccc(C#Cc2ccc([C@@H]3[C@H]4CN(C(=O)c5ccncc5)CCCCN4[C@H]3CO)cc2)cc1	none
Cc1ccc(-n2ccnc(SCC(=O)NCCc3ccccc3)c2=O)cc1F	BL2 CD40 inh 54
CC(C)NC(=O)N(C)C[C@H]1OCc2ccccc2-c2ccccc2C(=O)N([C@H](C)CO)C[C@@H]1C	none
COc1ccccc1-c1ccc2c(c1)[C@H]1[C@H](CCN1C(=O)CN1CCOCC1)[C@H](CO)N2C	none
